Test results: PubChem BioAssay
Records with an inconclusive call do not appear. The source made the active and inactive calls.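 How the source made its calls, unless noted: active means viability increase at or above a cutoff of the median across tested compounds plus 3 SD (cut at about 8.5% in these data, passing the limit was not always enough); inconclusive means some gains above the cutoff, reason not given; inactive means the rest.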 Non-standard residues stand in square brackets, D forms with d. Residues, ends and D or L forms follow the SMILES beside them. ξ: configuration not given here. *: point of attachment. Cbz = O=C(OCc1ccccc1)*; ξV = CC(C)C(N)C(=O)O; OtBu = CC(C)(C)O*

Test: doxorubicin toxicity protection in MRP-1 cells – H69AR cells, CellTiter-Glo, duplicate, MRP-1 activator project, pilot screen (AID 807);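 further: compound pretreatment 18-22 h then 72 h combined with doxorubicin; 0% = doxorubicin alone and 100% = vehicle without doxorubicin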
Settings: H69AR viability with doxorubicin, CellTiter-Glo luminescence; at 10 µM; hits give high values

| SMILES | viability increase |
| --- | --- |
| Cc1nnc(NC(=O)CSc2nnc(Cc3cccn3C)n2-c2cccc(C(F)(F)F)c2)s1 | -3.3% (inactive) |
| O=S(=O)(c1cccs1)n1nnc2ccccc21 | -0.18% (inactive) |
| CC(C)N(CCCNC(=O)CC1Oc2ccccc2NC1=O)Cc1ccccc1 (stereo not given) | -1.49% (inactive) |
| O=C(Nc1ccccc1C(=O)NC(Cc1c[nH]c2ccccc12)C(=O)O)c1ccco1 (stereo not given) | -2.96% (inactive) |
| COCCCN(C(=O)Nc1ccc(C)c(C)c1)C(C)c1ccccn1 (stereo not given) | -1.65% (inactive) |
| O=C(Cn1c(=O)sc2ccccc21)Nc1ccccc1C(=O)O | 1.36% (inactive) |
| CCCCNc1cc(=O)n(C)c(=O)[nH]1 | -0.6% (inactive) |
| C=CCc1cc(/C=N/n2cnnc2)cc(OCC)c1O | -2.46% (inactive) |
| O=C(c1cnc2n(c1=O)CCS2)N1CCN(C(c2ccccc2)c2ccc(Cl)cc2)CC1 (stereo not given) | -5.31% (inactive) |
| COc1cccc(-c2nnc3n2N=C(C(C)(C)C)CS3)c1 | -4.18% (inactive) |
| CC1=C(C(N)=O)C(c2ccccn2)n2nc(SCc3ccccc3Cl)nc2N1 (stereo not given) | -1.33% (inactive) |
| Cc1nnc(SCC(=O)N2CCOCC2)n1C | -0.95% (inactive) |
| CCc1nnc(NC(=O)CCC(=O)O)s1 | 0.56% (inactive) |
| O=C(Nc1cccc(F)c1)c1ccc(S(=O)(=O)N2CCOCC2)cc1 | -2.24% (inactive) |
| O=C(NCc1ccc2c(c1)OCO2)C1CC(=O)N(CCc2ccccc2)C1 (stereo not given) | -0.29% (inactive) |
| COc1cc(OC)c(NC(=O)c2ccc(Br)o2)cc1Cl | -7.05% (inactive) |
| CCOc1ccc2nc(N3CCC(C(=O)Nc4nnc(CC)s4)CC3)sc2c1 | -0.45% (inactive) |
| CC(C)C(NC(=O)OCc1ccccc1)C(=O)NCC(=O)OC(C)(C)C (stereo not given) (Cbz-[ξV]-Gly-OtBu) | 0.2% (inactive) |
| Cc1cc(Nc2ccc(F)cc2)n2nc(C)nc2n1 | -0.76% (inactive) |
| CCOc1ccc(NC(=O)CSc2nnc(Cn3c(=O)sc4ccccc43)n2C)cc1 | -2.49% (inactive) |

| SMILES | viability increase |
| --- | --- |
| Cn1c(=O)cc(N2CCc3ccccc32)[nH]c1=O | 0.37% (inactive) |
| CC1(C)CC(=O)c2sc(NC(=O)C3CC3)nc2C1 | 1.37% (inactive) |
| CCN(CC)CCN1C(=O)C2C3c4ccccc4C(c4ccccc43)C2C1=O (stereo not given) | -2.46% (inactive) |
| CCCN1CCN(C(=O)C2CCN(S(=O)(=O)c3ccc4c(c3)oc(=O)n4C)CC2)CC1 | -0.29% (inactive) |
| C=CCn1c(SCC(=C)C)nc2c1c(=O)[nH]c(=O)n2C | -0.41% (inactive) |
| CCC(C)NC(=O)c1ccc(CS(=O)(=O)c2ccc(OC)cc2)o1 (stereo not given) | -1.33% (inactive) |
| CC(=O)C(C)Oc1ccc2c3c(c(=O)oc2c1)CCCC3 (stereo not given) | 0.37% (inactive) |
| C=CCOC(=O)c1[nH]c2c(c1C)C(=O)CC(c1cc(OC)c(OC)c(OC)c1)C2 (stereo not given) | -0.05% (inactive) |
| CCOc1nonc1C(=N)/C(C(C)=O)=C(\C)O | -1.06% (inactive) |
| Cc1ccc(Nc2nc(C3CC3)cs2)cc1 | -1.97% (inactive) |
| Cc1ccccc1CN1CCNC(=O)C1CC(=O)O (stereo not given) | -3.29% (inactive) |
| CCN1CCN(CCNC(=O)c2ccc(CS(=O)(=O)c3c(Cl)cccc3Cl)o2)CC1 | -1.94% (inactive) |
| COc1ccc(C(=O)N(Cc2nc(-c3ccc(C)cc3)no2)C(C)C)cc1OC | 1.37% (inactive) |
| COc1cc2c(cc1OC)C1=C(C#N)CC/C(=N\S(=O)(=O)c3ccccc3)N1CC2 | -4.28% (inactive) |
| Nc1nc2n(n1)C(c1ccco1)CC(c1ccc(F)cc1)N2 (stereo not given) | 1.69% (inactive) |
| C=CCN(c1ccccc1)S(=O)(=O)c1ccc2c(c1)oc(=O)n2C | -2.65% (inactive) |
| C#CCn1c(=NC(=O)c2cccs2)sc2cccc(OC)c21 | -3.51% (inactive) |
| CC(=O)N1CCN(c2ccc(NCc3ccc(F)cc3)cc2)CC1 | -2.9% (inactive) |
| CCn1c(SCC(=O)N2CCCC2)nc2c(c1=O)SC(C)C2 (stereo not given) | -4.48% (inactive) |
| CC(C)(CC(=O)O)Cc1nc(-c2ccc(Cl)cc2)no1 | 1.26% (inactive) |

Test: viability of HCT116 without oncogenic beta-catenin – human colon tumor cells, pilot screen (AID 823;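 active means cell viability at or below a set limit in both duplicate runs, the limit being the all-compound median minus 4 SD, cut at about 23% in these data, passing the limit was not always enough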;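 further: 0% = wells killed by 20 µM Hyamine and 100% = untreated DMSO cell wells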)
Settings: HCT116 beta-catenin knockout viability, CellTiter-Glo, 60 h; at 10 µM; hits give low values

| SMILES | viability |
| --- | --- |
| Cc1nnc(NC(=O)CSc2nnc(Cc3cccn3C)n2-c2cccc(C(F)(F)F)c2)s1 | 98.8% (inactive) |
| O=S(=O)(c1cccs1)n1nnc2ccccc21 | 103% (inactive) |
| CC(C)N(CCCNC(=O)CC1Oc2ccccc2NC1=O)Cc1ccccc1 (stereo not given) | 89.3% (inactive) |
| O=C(Nc1ccccc1C(=O)NC(Cc1c[nH]c2ccccc12)C(=O)O)c1ccco1 (stereo not given) | 102% (inactive) |
| COCCCN(C(=O)Nc1ccc(C)c(C)c1)C(C)c1ccccn1 (stereo not given) | 102% (inactive) |
| O=C(Cn1c(=O)sc2ccccc21)Nc1ccccc1C(=O)O | 102% (inactive) |
| CCCCNc1cc(=O)n(C)c(=O)[nH]1 | 104% (inactive) |
| C=CCc1cc(/C=N/n2cnnc2)cc(OCC)c1O | 102% (inactive) |
| O=C(c1cnc2n(c1=O)CCS2)N1CCN(C(c2ccccc2)c2ccc(Cl)cc2)CC1 (stereo not given) | 79.1% (inactive) |
| COc1cccc(-c2nnc3n2N=C(C(C)(C)C)CS3)c1 | 5.81% (active) |
| CC1=C(C(N)=O)C(c2ccccn2)n2nc(SCc3ccccc3Cl)nc2N1 (stereo not given) | 90.5% (inactive) |
| Cc1nnc(SCC(=O)N2CCOCC2)n1C | 106% (inactive) |
| CCc1nnc(NC(=O)CCC(=O)O)s1 | 98.3% (inactive) |
| O=C(Nc1cccc(F)c1)c1ccc(S(=O)(=O)N2CCOCC2)cc1 | 98.3% (inactive) |
| O=C(NCc1ccc2c(c1)OCO2)C1CC(=O)N(CCc2ccccc2)C1 (stereo not given) | 96.1% (inactive) |
| COc1cc(OC)c(NC(=O)c2ccc(Br)o2)cc1Cl | 69.8% (inactive) |
| CCOc1ccc2nc(N3CCC(C(=O)Nc4nnc(CC)s4)CC3)sc2c1 | 95.8% (inactive) |
| CC(C)C(NC(=O)OCc1ccccc1)C(=O)NCC(=O)OC(C)(C)C (stereo not given) (Cbz-[ξV]-Gly-OtBu) | 96.6% (inactive) |
| Cc1cc(Nc2ccc(F)cc2)n2nc(C)nc2n1 | 100% (inactive) |
| CCOc1ccc(NC(=O)CSc2nnc(Cn3c(=O)sc4ccccc43)n2C)cc1 | 98% (inactive) |

| SMILES | viability |
| --- | --- |
| Cn1c(=O)cc(N2CCc3ccccc32)[nH]c1=O | 90.8% (inactive) |
| CC1(C)CC(=O)c2sc(NC(=O)C3CC3)nc2C1 | 104% (inactive) |
| CCN(CC)CCN1C(=O)C2C3c4ccccc4C(c4ccccc43)C2C1=O (stereo not given) | 96.5% (inactive) |
| CCCN1CCN(C(=O)C2CCN(S(=O)(=O)c3ccc4c(c3)oc(=O)n4C)CC2)CC1 | 108% (inactive) |
| C=CCn1c(SCC(=C)C)nc2c1c(=O)[nH]c(=O)n2C | 109% (inactive) |
| CCC(C)NC(=O)c1ccc(CS(=O)(=O)c2ccc(OC)cc2)o1 (stereo not given) | 104% (inactive) |
| CC(=O)C(C)Oc1ccc2c3c(c(=O)oc2c1)CCCC3 (stereo not given) | 93% (inactive) |
| C=CCOC(=O)c1[nH]c2c(c1C)C(=O)CC(c1cc(OC)c(OC)c(OC)c1)C2 (stereo not given) | 53.4% (inactive) |
| CCOc1nonc1C(=N)/C(C(C)=O)=C(\C)O | 104% (inactive) |
| Cc1ccc(Nc2nc(C3CC3)cs2)cc1 | 92.5% (inactive) |
| Cc1ccccc1CN1CCNC(=O)C1CC(=O)O (stereo not given) | 105% (inactive) |
| CCN1CCN(CCNC(=O)c2ccc(CS(=O)(=O)c3c(Cl)cccc3Cl)o2)CC1 | 110% (inactive) |
| COc1ccc(C(=O)N(Cc2nc(-c3ccc(C)cc3)no2)C(C)C)cc1OC | 93.6% (inactive) |
| COc1cc2c(cc1OC)C1=C(C#N)CC/C(=N\S(=O)(=O)c3ccccc3)N1CC2 | 97.8% (inactive) |
| Nc1nc2n(n1)C(c1ccco1)CC(c1ccc(F)cc1)N2 (stereo not given) | 98.4% (inactive) |
| C=CCN(c1ccccc1)S(=O)(=O)c1ccc2c(c1)oc(=O)n2C | 98.7% (inactive) |
| C#CCn1c(=NC(=O)c2cccs2)sc2cccc(OC)c21 | 79.6% (inactive) |
| CC(=O)N1CCN(c2ccc(NCc3ccc(F)cc3)cc2)CC1 | 90.1% (inactive) |
| CCn1c(SCC(=O)N2CCCC2)nc2c(c1=O)SC(C)C2 (stereo not given) | 101% (inactive) |
| CC(C)(CC(=O)O)Cc1nc(-c2ccc(Cl)cc2)no1 | 100% (inactive) |
